{"source": "PubChem BioAssay (NCI)", "note": "Compounds without any hit were thinned out: in the full panel of roughly 83,000, 20% have a hit.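 How to read the values: 0–100, growth inhibition (40 = 60% inhibited); 0, no net growth; -100 to 0, cell death (-40 = 40% of starting cells died; -100 = all dead).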 A number with no mark means an inactive call. The source made the active and inactive calls. Rule for the calls: active = growth percent below 10; inactive = the rest.", "data": [{"tested_on": "HCT-15 colon", "experiment": "NCI-60 one-dose screen, 48 h (100 = growth as untreated, 0 = no growth, -100 = all killed)", "conditions": "10 µM unless noted", "values": [{"smiles": "Clc1nc(Cl)c2ncn(CCOCCn3cnc4c(Cl)nc(Cl)nc43)c2n1", "growth": "-78.7% (active)"}, {"smiles": "COc1ccc(/C=C2\\COc3ccc(-c4ccccc4)cc3C2=O)cc1O", "growth": "19.6%"}, {"smiles": "CN1C(=O)N(C)[C@H]2NC(NN)=N[C@H]21", "growth": "103%"}, {"smiles": "O=C(Nc1cccc(Cl)c1)Oc1c(Br)c(Br)c(Br)c(Br)c1Br", "growth": "98.2%"}, {"smiles": "COc1cc(NCCCN(CC(C)C)CC(C)C)c2ncccc2c1", "growth": "72.9%"}, {"smiles": "CC(=O)c1c(C)[nH]c(-c2nc3ccc(N4CCN(C)CC4)cc3[nH]2)c1-c1ccccc1", "growth": "14.9%"}, {"smiles": "O=C(Nc1ccc(F)cc1)c1c(NC(=O)C(F)(F)F)sc2c1CCCCC2", "growth": "11.5%"}, {"smiles": "COc1ccc(C(=O)c2cc3c(N)c(C(=O)Nc4cccc(Cl)c4C)sc3nc2C)cc1", "growth": "15.9%"}, {"smiles": "COc1ccccc1/C=C1\\Oc2cc(OCCCN3CCCC3)ccc2C1=O", "growth": "77.7%"}, {"smiles": "CCc1nc(C)cn1C(=O)OCc1nc2nc(Cl)nc(N3CCOCC3)c2[nH]1", "growth": "-28.1% (active)"}, {"smiles": "CN1CCN(c2cc(F)c(NC3=C(Cl)C(=O)c4ncccc4C3=O)c(F)c2)CC1", "growth": "-8.53% (active)"}, {"smiles": "COc1ccc(Cl)cc1NC(=O)c1c(NC(=O)C(F)(F)C(F)(F)F)sc2c1CCCCC2", "growth": "14.9%"}, {"smiles": "O=C(O)CCCCCCCCCCCCCCC(=O)O", "growth": "104%"}, {"smiles": "NC(=O)C1(N2CCCCC2)CCN(CCCC(=O)c2ccc(F)cc2)CC1", "growth": "93.6%"}, {"smiles": "CCOC(=O)c1ccc(Nc2ccnc(SCC(=O)c3ccc(C#N)cc3)n2)cc1", "growth": "75.8%"}, {"smiles": "O=S(=O)(c1cccc(NC2=Nc3cccc4cccc2c34)c1)N1CCCC1", "growth": "60.4%"}, {"smiles": "COc1ccccc1N1CCN(C(=O)c2ccc3nc(NC(=O)c4ccc(NCCc5ccccc5)c([N+](=O)[O-])c4)sc3c2)CC1", "growth": "81.5%"}, {"smiles": "COc1ccc(Nn2c(SCC(=O)Nc3nc(-c4ccc(Cl)cc4)cs3)nc(C)c2C)cc1", "growth": "59.8%"}, {"smiles": "CC1=CC2(C)/C=C(C)/C=C\\CC(O)/C=C3/C=CC(=C4C(=O)OC2(CC1C)C4=O)OC3", "note": "(configuration not stated)", "growth": "-56.9% (active)"}]}, {"tested_on": "HT29 colon", "experiment": "NCI-60 one-dose screen, 48 h (100 = growth as untreated, 0 = no growth, -100 = all killed)", "conditions": "10 µM unless noted", "values": [{"smiles": "O=C1/C(=C/c2ccc(O)cc2)COc2ccc(-c3ccccc3)cc21", "growth": "27.1%"}, {"smiles": "CC(=O)N1N=C(c2cccc(Nc3ccncc3)c2)CC1c1ccc2c(c1)OCO2", "note": "(configuration not stated)", "growth": "32.7%"}, {"smiles": "Clc1nc(Cl)c2ncn(CCOCCn3cnc4c(Cl)nc(Cl)nc43)c2n1", "growth": "-60.5% (active)"}, {"smiles": "COc1ccc(/C=C2\\COc3ccc(-c4ccccc4)cc3C2=O)cc1O", "growth": "25.8%"}, {"smiles": "Cc1c2c(cc[n+]1Cc1ccccc1)c1ccc(OCC3CCCCC3)cc1n2CC1CCCCC1", "growth": "-79% (active)"}, {"smiles": "CC[N+](CC)(CCCC(C)[N+]1(Cc2ccccc2)C(C)=CC=C1C)Cc1ccccc1", "note": "(configuration not stated)", "growth": "44.1%"}, {"smiles": "CN1C(=O)N(C)[C@H]2NC(NN)=N[C@H]21", "growth": "105%"}, {"smiles": "O=C(Nc1cccc(Cl)c1)Oc1c(Br)c(Br)c(Br)c(Br)c1Br", "growth": "91.8%"}, {"smiles": "NC(=O)c1ncn(C2OC(CO)C(O)C2O)n1", "note": "(configuration not stated)", "growth": "73.3%"}, {"smiles": "COc1cc(/C=C/C(=O)c2c(C)oc3nc[nH]c(=O)c23)ccc1O", "growth": "108%"}, {"smiles": "COc1cc(NCCCN(CC(C)C)CC(C)C)c2ncccc2c1", "growth": "82.7%"}, {"smiles": "O=[N+]([O-])c1cccc(-c2nc(-c3ccc(Cl)cc3Cl)cn2-c2ccccc2)c1", "growth": "-67.8% (active)"}, {"smiles": "O=C(N/N=C/c1ccc(F)cc1)c1ccccc1Nc1cccc(C(F)(F)F)c1", "growth": "118%"}, {"smiles": "COc1ccc(Cn2nc(-c3cc(OC)c(OC)c(OC)c3)c3c2CCc2cnoc2-3)cc1OC", "growth": "22%"}, {"smiles": "Fc1ccc(C2CC(c3cccc(Nc4ccncc4)c3)=NN2c2ccccc2)cc1", "note": "(configuration not stated)", "growth": "0.645% (active)"}, {"smiles": "CCn1cc(C2NC(=O)c3ccccc3N2)c2cccc(C)c21", "note": "(configuration not stated)", "growth": "-22.9% (active)"}, {"smiles": "Cc1nc2sc(C(=O)Nc3ccccc3)c(N)c2cc1C(=O)c1ccc(C(F)(F)F)cc1", "growth": "103%"}, {"smiles": "CC(=O)c1c(C)[nH]c(-c2nc3ccc(N4CCN(C)CC4)cc3[nH]2)c1-c1ccccc1", "growth": "14.5%"}, {"smiles": "CCC1(CC)NC(=O)c2c(c3ccc(Cl)c(Cl)c3n2C)C1C#N", "note": "(configuration not stated)", "growth": "100%"}, {"smiles": "O=C(Nc1ccc(F)cc1)c1c(NC(=O)C(F)(F)F)sc2c1CCCCC2", "growth": "5.86% (active)"}, {"smiles": "O=C(NCCN1CCOCC1)OCc1nc2nc(Cl)nc(N3CCOCC3)c2[nH]1", "growth": "122%"}, {"smiles": "CC(C)[N+](C)(CCOC(COc1ccccc1)COc1ccccc1)C(C)C", "growth": "73.4%"}, {"smiles": "COc1ccc(C(=O)c2cc3c(N)c(C(=O)Nc4cccc(Cl)c4C)sc3nc2C)cc1", "growth": "6.48% (active)"}, {"smiles": "COc1ccccc1/C=C1\\Oc2cc(OCCCN3CCCC3)ccc2C1=O", "growth": "16.4%"}, {"smiles": "CCc1nc(C)cn1C(=O)OCc1nc2nc(Cl)nc(N3CCOCC3)c2[nH]1", "growth": "-63.1% (active)"}, {"smiles": "CN1CCN(c2cc(F)c(NC3=C(Cl)C(=O)c4ncccc4C3=O)c(F)c2)CC1", "growth": "11.2%"}, {"smiles": "COc1ccc(Cl)cc1NC(=O)c1c(NC(=O)C(F)(F)C(F)(F)F)sc2c1CCCCC2", "growth": "3.87% (active)"}, {"smiles": "COc1ccccc1/C=C1\\COc2ccc(-c3ccccc3)cc2C1=O", "growth": "5.36% (active)"}, {"smiles": "O=C(O)CCCCCCCCCCCCCCC(=O)O", "growth": "104%"}, {"smiles": "NC(=O)C1(N2CCCCC2)CCN(CCCC(=O)c2ccc(F)cc2)CC1", "growth": "5.09% (active)"}, {"smiles": "CCN1C(=O)/C(=c2\\sc3n(c2=O)NC2C(N=3)N(CC)C(=O)N2CC)c2ccccc21", "note": "(configuration not stated)", "growth": "12.9%"}, {"smiles": "CCCCCCCCCCCCCCCC(=O)OC[C@@]1(O)C[C@@]23CC[C@@H]4C(C)(C)[C@H](O)CC[C@@]4(C)[C@@H]2CC[C@H]1C3", "growth": "104%"}, {"smiles": "CCOC(=O)c1ccc(Nc2ccnc(SCC(=O)c3ccc(C#N)cc3)n2)cc1", "growth": "76.2%"}, {"smiles": "O=S(=O)(c1cccc(NC2=Nc3cccc4cccc2c34)c1)N1CCCC1", "growth": "67.4%"}, {"smiles": "COc1ccccc1N1CCN(C(=O)c2ccc3nc(NC(=O)c4ccc(NCCc5ccccc5)c([N+](=O)[O-])c4)sc3c2)CC1", "growth": "83.4%"}, {"smiles": "CCN(CC)CCOC(COc1cc(C)cc(C)c1)COc1cc(C)cc(C)c1", "growth": "10.3%"}, {"smiles": "COc1ccc(Nn2c(SCC(=O)Nc3nc(-c4ccc(Cl)cc4)cs3)nc(C)c2C)cc1", "growth": "30.1%"}, {"smiles": "CC1=CC2(C)/C=C(C)/C=C\\CC(O)/C=C3/C=CC(=C4C(=O)OC2(CC1C)C4=O)OC3", "note": "(configuration not stated)", "growth": "-6.52% (active)"}]}]}
